Results as given in paper PMC4336329 (PLoS ONE, 2015).
About 14,000 (4.5%) of roughly 310,000 compounds showed an effect of 50% or more. The effect is printed as a negative number. The sample as a whole holds a higher share of strong results than the screen did.

target: human ether-à-go-go-related gene (hERG) potassium channel (human, UniProt Q12809); assay: primary screen, population patch clamp on CHO cells stably expressing hERG; higher = less effect of the substance
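Also: peak tail current of the secondary pulse compared with the same well before compound.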

Chain of human ether-à-go-go-related gene (hERG) potassium channel (Q12809 whole entry, looked up): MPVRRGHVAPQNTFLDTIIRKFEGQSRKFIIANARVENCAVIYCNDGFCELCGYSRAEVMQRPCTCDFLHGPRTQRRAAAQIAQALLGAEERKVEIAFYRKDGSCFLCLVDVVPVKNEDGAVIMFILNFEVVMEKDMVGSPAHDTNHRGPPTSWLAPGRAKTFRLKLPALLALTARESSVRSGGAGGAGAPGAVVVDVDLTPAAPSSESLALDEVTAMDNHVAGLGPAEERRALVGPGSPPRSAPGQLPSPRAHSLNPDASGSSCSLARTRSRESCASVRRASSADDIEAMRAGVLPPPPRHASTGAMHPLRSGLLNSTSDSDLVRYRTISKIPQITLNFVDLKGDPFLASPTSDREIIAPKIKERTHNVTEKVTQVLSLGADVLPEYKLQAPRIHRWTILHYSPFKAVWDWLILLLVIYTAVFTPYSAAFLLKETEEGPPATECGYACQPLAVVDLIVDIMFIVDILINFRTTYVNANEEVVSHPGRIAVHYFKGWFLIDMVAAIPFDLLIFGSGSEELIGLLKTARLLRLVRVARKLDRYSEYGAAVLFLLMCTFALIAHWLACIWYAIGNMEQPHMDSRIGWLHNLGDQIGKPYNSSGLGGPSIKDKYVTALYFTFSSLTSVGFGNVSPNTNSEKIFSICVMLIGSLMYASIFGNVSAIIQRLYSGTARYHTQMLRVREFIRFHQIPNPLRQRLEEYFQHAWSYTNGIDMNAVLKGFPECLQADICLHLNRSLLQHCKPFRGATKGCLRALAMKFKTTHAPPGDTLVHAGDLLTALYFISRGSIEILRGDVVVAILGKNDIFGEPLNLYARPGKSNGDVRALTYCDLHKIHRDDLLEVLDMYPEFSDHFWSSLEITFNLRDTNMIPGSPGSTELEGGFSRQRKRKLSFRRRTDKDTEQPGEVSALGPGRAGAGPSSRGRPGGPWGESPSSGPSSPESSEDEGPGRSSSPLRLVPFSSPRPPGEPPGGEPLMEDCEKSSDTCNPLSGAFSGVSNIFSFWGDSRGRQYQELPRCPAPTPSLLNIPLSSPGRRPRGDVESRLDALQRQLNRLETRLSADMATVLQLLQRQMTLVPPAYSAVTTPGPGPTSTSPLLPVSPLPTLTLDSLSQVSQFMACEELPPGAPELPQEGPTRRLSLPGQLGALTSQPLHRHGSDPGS

| SMILES | hERG current change (%, negative = inhibition) at 10uM |
| --- | --- |
| Cc1onc(-c2ccccc2)c1C(=O)OCc1nnc(-c2ccccc2)o1 | -15.6% |
| Cc1onc(-c2ccccc2)c1NC(=O)N(CCC#N)Cc1ccccc1 | 3.65% |
| Cc1nn(CCCC(=O)NCc2ccc(Cl)cc2)c(C)c1[N+](=O)[O-] | -41.9% |
| O=S1(=O)CCS(=O)(=O)C1c1ccccc1 | -1.95% |
| O=C(Nc1nccs1)c1ccc(COc2ccccc2Br)o1 | -6.85% |
| COc1ccccc1NS(=O)(=O)c1cccc(C(=O)NN=C2CCCC2)c1 | 0.33% |
| Cc1ccc(NC(=O)COc2ccccc2CNC(C)(C)CC(C)(C)C)cc1 | -22.7% |
| CCN1CCN(c2nc3c(c(=O)[nH]c(=O)n3C)n2Cc2ccccc2)CC1 | -27.7% |
| COCCN(Cc1ccccc1)C(=O)c1cccc(S(=O)(=O)N2CCN(c3ccc(F)cc3)CC2)c1 | -64.6% |
| CC(C)(C)c1ccc(OCC(O)CN2CCN(C(=O)c3ccccc3)CC2)cc1.O=C(O)C(=O)O (centres unmarked) | -50.7% |
| COc1ccc(Nc2nc(-c3ccccc3F)nc3ccccc23)cc1OC | 0.695% |
| CN(C(=O)COC(=O)C12CC3CC(CC(Cl)(C3)C1)C2)C1(C#N)CCCCC1 | -53.5% |
| Cc1cc(-c2ccc(C)c(S(=O)(=O)NCCCN3CCN(c4ccccc4F)CC3)c2)on1 | 10.3% |
| O=C(/C=C/c1ccccc1)N1CCC(N2CCC(C(=O)N3CCOCC3)CC2)CC1 | -23.4% |
| CCOC(=O)C1CN(S(=O)(=O)c2ccc(C)cc2)c2cc(S(=O)(=O)CC)ccc2O1 (centres unmarked) | -41% |
| CC(=O)c1ccc(N2CCN(C(=O)Cc3ccccc3)CC2)c(F)c1 | -9.6% |
| O=C1c2ccccc2C(=O)N1C(CO)C(O)c1ccc([N+](=O)[O-])cc1 (centres unmarked) | -5.29% |
| COc1ccc2c(=O)c(C(=O)O)c(-c3ccc4c(c3)OCO4)n(C)c2c1 | 17.2% |
| O=C(COC(=O)CSc1ccc([N+](=O)[O-])cc1)NCCc1ccccc1 | 5.52% |
| O=C(CCCOC(=O)c1ccc(O)cc1O)c1ccc(F)cc1 | -11.6% |
| C=CCSc1nccc(-c2nn(-c3ccc(C)cc3)ccc2=O)n1 | -8.82% |
| O=C(C1CCCN(c2ncnc3c2nc2n3CCCCC2)C1)N1CCN(c2ccccc2)CC1 (centres unmarked) | -74% |
| CC[n+]1c(/C=C2/C=C(C)CC(C)C2)sc2ccccc21.[I-] (centres unmarked) | -3.25% |
| COc1ccc(C(=O)c2c3ccc(C(F)(F)F)cc3[n+]([O-])n2CCC[NH3+])cc1.[Cl-] | -73.3% |

| SMILES | hERG current change (%, negative = inhibition) at 10uM |
| --- | --- |
| C/C(CCc1ccco1)=N/NC(=O)CCC(=O)Nc1ccc(Br)cc1 | 10.2% |
| COC(=O)[C@H](Cc1ccccc1)NC(=O)N1CCN(Cc2ccccc2)CC1 | -58.6% |
| Cc1c(C)c2ccc(OC(C)C(=O)NCCc3c[nH]c4ccccc34)cc2oc1=O (centres unmarked) | -2.3% |
| Cc1ccc(C(=O)COC(=O)c2ccccc2NC(=O)c2ccccc2)cc1[N+](=O)[O-] | 4.55% |
| CC(C)Cc1nc2oc3c(NCc4cccnc4)ncnc3c2c2c1CCC2 | -50.8% |
| O=C1c2ccccc2C(=O)N1CCCc1nc2ccccc2c(=O)n1CCCn1ccnc1 | -65% |
| Cc1ccc(NC(=O)CCN2C(=O)c3cccc4cccc(c34)C2=O)cc1 | 9.71% |
| CCOc1ccc(CN(C)C(=O)Cc2c[nH]c3ccccc23)cc1 | 12% |
| Cn1cc(C(c2ccccn2)c2cn(C)c3ccccc23)c2ccccc21 | 8.3% |
| Cc1nc(SCC(=O)O)c(C#N)c2c1CCCC2 | -10.9% |
| CCN(CC)S(=O)(=O)c1cccc(-c2nnc(SCC(=O)NC)n2N)c1 | 8.5% |
| O=C(Oc1ccc(/C=N/NC(=O)c2ccccn2)cc1)c1cccc(Br)c1 | 11.4% |
| Cc1nn(-c2ccc(F)cc2)c(C)c1CN1CCN(CCC(C)C)C(CCO)C1 (centres unmarked) | -36.3% |
| CC(C(=O)OCC(=O)c1ccc([N+](=O)[O-])cc1)N1C(=O)C2C3C=CC(C3)C2C1=O (centres unmarked) | -43% |
| CN1CC(C(=O)c2ccc(Cl)cc2)C(c2ccc(Cl)cc2Cl)C1 (centres unmarked) | -49.2% |
| Cc1ccccc1NCc1ccc([N+](=O)[O-])s1 | -38.8% |
| Cc1cccc(-n2nnc3c(=O)n(Cc4ccccn4)cnc32)c1 | -7.65% |
| Cc1cc(S(=O)(=O)Nc2ccc3c(c2)n(C)c(=O)n3C)ccc1F | -0.399% |
| CCOc1cc(/C=N/NC(=O)Cc2ccc(C(F)(F)F)cc2[N+](=O)[O-])c(Br)cc1OC | 8.3% |
| CCc1nc2cc([N+](=O)[O-])c([N+](=O)[O-])cc2[nH]1 | -14.5% |
| CS(=O)(=O)O.O.Oc1ccc2c3c1O[C@H]1c4oc5ccccc5c4C[C@@]4(O)[C@@H](C2)N(CC2CC2)CC[C@]314 | -76.9% |
| CCOc1ccccc1C(=O)NCc1ccc2c(c1)OCO2 | -12.1% |
| COc1ccc(OC)c(NS(=O)(=O)c2ccc(Br)s2)c1 | -12.4% |
| CCc1cc(C(=O)OC)c(NC(=O)CN2CCN(C(=O)C3CCCO3)CC2)s1 (centres unmarked) | -47.2% |

| SMILES | hERG current change (%, negative = inhibition) at 10uM |
| --- | --- |
| O=C(NCCN1CCN(C(=O)c2ccc([N+](=O)[O-])cc2)CC1)C(=O)NCc1ccccc1 | -78.9% |
| CN1CCC(=NOc2ccc([N+](=O)[O-])cc2)CC1 | -74.8% |
| Cc1cc(=O)c2cc(Br)ccc2[nH]1 | 8.12% |
| COc1ccc(S(=O)(=O)N(CCCN2CCOCC2)Cc2cccc3ccccc23)cc1 | -48.6% |
| COc1cc(OC)c(C2SCCS2)c(OC)c1 | 2.14% |
| COc1ccccc1CNS(=O)(=O)c1cc(-c2cc(C)no2)ccc1C(C)C | 5.07% |
| O=C(Cc1ccc(F)cc1)N1CCN(c2ccc([N+](=O)[O-])cc2)CC1 | -69.5% |
| Cc1cc(Nc2cccc(Br)c2)c2ccccc2n1 | -86.2% |
| O=C(Nc1ccc(N2CCCC2)cc1)c1ccc(Br)o1 | -20.8% |
| O=C(c1ccc(-c2ccccc2)cc1)N1CCN(c2ccccn2)CC1 | -36.4% |
| Cc1ccc(-c2cc(C(=O)NCc3ccccn3)no2)cc1 | 0.477% |
| CCOC(=O)C1(Cc2ccc(Cl)cc2)CCN(C(=O)c2sc(C)nc2C)CC1 | -52.9% |
| CCc1ccc2oc(C(=O)N3CCN(C)CC3)cc(=O)c2c1 | -32.4% |
| Cc1cc(C)cc(NC(=O)C(OC(=O)c2ccc(O)cc2)c2ccccc2)c1 (centres unmarked) | -15.2% |
| Cc1cccn2c(=O)c3cc(S(=O)(=O)c4ccccc4)c(=N)n(Cc4ccco4)c3nc12 | -0.654% |
| COC(=O)/C(=N/Nc1ccccc1C)Sc1nnc(C(O)c2ccccc2)n1-c1ccccc1 (centres unmarked) | 13.3% |
| COc1ccc(CN2CCN(C(=O)CCC(=O)Nc3nnc(C4CCCCC4)s3)CC2)cc1F | -50.2% |
| Cc1cc(C(=O)N/N=C/c2c[nH]c3ccccc23)c(C)o1 | -27.4% |
| CC[n+]1c(/C=C/Nc2ccccc2)sc2ccccc21.[I-] | -72.2% |
| CN1CCc2nc(SCCOc3ccccc3)c(C#N)cc2C1 | -66.3% |
| COC(=O)c1n[nH]n(-c2ccc(F)c(Cl)c2)c1=O | 9.84% |
| COc1ccc(OC)c(N=c2oc3cc(O)ccc3cc2C(N)=O)c1 | 3.97% |
| O=C(CN1CCCC1)Nc1ccc(F)cc1 | 23.3% |
| CC(C)C[C@H](NC(=O)C1CC(=O)N(c2ccc(F)cc2)C1)C(=O)N1CCCCC1 (some centres unmarked) | -0.716% |

| SMILES | hERG current change (%, negative = inhibition) at 10uM |
| --- | --- |
| Cc1c(Br)c([N+](=O)[O-])nn1CCCC(=O)N1CCN(c2ccccc2)CC1 | -32.4% |
| Cc1cc(NC(=O)COC(=O)c2cc(S(=O)(=O)N(C)c3ccccc3)ccc2Cl)no1 | 0.766% |
| Brc1c(CSc2nc3ccccc3o2)nc2ncccn12 | -51.8% |
| O=C(CCNS(=O)(=O)c1ccccc1F)N1CCN(C/C=C/c2ccccc2)CC1 | -47.8% |
| O=C(Nc1ccccc1)Nc1nc(-c2ccc(F)c(F)c2)cs1 | 16.3% |
| CCOc1ccc(OCC)c(NC(=O)C2CCN(S(=O)(=O)c3c(C)[nH]c(=O)[nH]c3=O)CC2)c1 | 7.51% |
| CC1CN(S(=O)(=O)c2ccc(C(=O)Nc3sccc3C(N)=O)cc2)CC(C)O1 (centres unmarked) | -10.8% |
| COc1ccc(N(Cc2cc3cc(OC)ccc3[nH]c2=O)S(=O)(=O)c2ccc(NC(C)=O)cc2)cc1 | 5.64% |
| CCn1nc(C(=O)N2CCN(Cc3ccc4c(c3)OCO4)CC2)c2ccccc2c1=O | -52.1% |
| Cc1ccc2c(c1)N(C(=O)CCC(=O)NCCCN1CCC(Cc3ccccc3)CC1)CCO2 | -77.1% |
| C=CCn1c(COc2ccccc2F)nnc1SCC(=O)N1CC(=O)Nc2ccccc21 | -22.6% |
| Cc1cc(OC(C)C(=O)NCCCn2ccnc2)c2c(C)cc(=O)oc2c1 (centres unmarked) | -15.4% |
| COC(=O)C1CN(C(=O)COc2cc(C)c(Cl)c(C)c2)c2ccccc2O1 (centres unmarked) | 18.9% |
| CCCC(=O)N(CCN1CCOCC1)c1nc2c(OC)ccc(OC)c2s1.Cl | -15.5% |
| CCc1c(C)n([O-])c2c([n+]1=O)CCC2 | 13.1% |
| COC(=O)c1nc(NC(=O)c2ccccc2)n[nH]1 | -9.58% |
| CSc1nsc(SC)c1NC(=O)N1CCCC1 | -13.1% |
| O=C(c1ccc(Br)cc1)N1CCN(Cc2ccccc2)CC1 | -52.2% |
| O=C(NCc1ccccc1)c1cccc(COc2ccc(Cl)cc2)c1 | 5.77% |
| COCCN(C(=S)Nc1cccc(Cl)c1C)C(C)c1ccco1 (centres unmarked) | -15.4% |
| COc1cc(C(=O)NCC2CCCO2)cc(OC)c1OC (centres unmarked) | 16.8% |
| COc1ccc(/C=N/NC(=O)CCn2c3ccccc3c3ccccc32)cc1O | 5.18% |
| CN1CCN(C(N)=NC(=O)c2ccccc2)CC1 | 6.76% |
